# Data reported in PubChem BioAssay (NCI).
# Compounds without any hit were thinned out: in the full panel of roughly 83,000, 20% have a hit.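 Values shown are percent growth following 48 h exposure of cells in 96-well plates to a single concentration of compound; below 10 was considered active.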 A number with no mark means an inactive call. Active and inactive are the calls of the source.
# Tested on: MOLT-4 leukemia
# Experiment: NCI-60 one-dose screen, 48 h (100 = growth as untreated, 0 = no growth, -100 = all killed)
# Settings: 10 µM unless noted
row,Compound,growth
1,CC1(C)CC[C@]2(C(=O)O)CC[C@]3(C)C(=CC[C@@H]4[C@@]5(C)C/C(=C/c6cccnc6)[C@H](O)C(C)(C)[C@@H]5CC[C@]43C)[C@@H]2C1,4.37% [100 µM] (active)
2,CCC(Br)(CC)C(=O)c1ccc(OCC(=O)O)c(Cl)c1Cl,109%
3,C#C[C@]1(O)CC[C@H]2[C@@H]3CC=C4c5nc(Nc6ccccc6[N+](=O)[O-])sc5CC[C@]4(C)[C@H]3CC[C@@]21C,43.7%
4,O=C(N/N=C\c1cc(Cl)ccc1O)N/N=C/c1cc(Cl)ccc1O,43.2%
5,C=C(C)[C@@H]1CC[C@]2(C(=O)NCCNCCNC(=O)OC(C)(C)C)CC[C@]3(C)[C@H](CC[C@@H]4[C@@]5(C)CCC(=O)C(C)(C)[C@@H]5CC[C@]43C)[C@@H]12,11.7% [100 µM]
6,Cc1cc(C)c(O)c(CNCCCNCc2cc(C)cc(C)c2O)c1,67.5%
7,O=C(Nc1ccc(C(=O)/C=C/c2ccc(N3CCOCC3)cc2)cc1)Nc1ccc([N+](=O)[O-])cc1,66.2%
8,C[C@H]1[C@H](C)CC[C@]2(C(=O)N3CCN(C)CC3)CC[C@]3(C)C(=CC[C@@H]4[C@@]5(C)C/C(=C/c6ccco6)C(=O)C(C)(C)[C@@H]5CC[C@]43C)[C@H]12,22.6% [100 µM]
9,Nc1nc(Cl)c2ncn(Cc3cc4c(cc3I)OCO4)c2n1,52.6%
10,CC1(C)OC2[C@@H](CNC(=O)NC(=O)NC(=O)CI)O[C@@H](n3cnc4c(NC(=O)Nc5ccccc5)ncnc43)[C@H]2O1 (some centres not stated),-23.6% (active)
11,Fc1cc2[nH]ncc2c2c3c(c(-c4cn[nH]c4C(F)(F)F)nc12)C1CCC3C1 (configuration not stated),6.06% (active)
12,CC1Cc2c(Cl)ncnc2N(C)c2ccccc21 (configuration not stated),8.61% (active)
13,C=C(C)[C@@H]1CC[C@]2(COCCCN)CC[C@]3(C)[C@H](CC[C@@H]4[C@@](C)(CCCNCCCN)[C@H](C(=C)C)CC[C@]43C)[C@@H]12,-31.6% [100 µM] (active)
14,CCCCCCSc1ncnc2nc[nH]c12,84.7%
15,C[C@@H]1C[C@H]2C(=O)O[C@@H](C)[C@H](NC(=O)[C@H](Cc3cc(F)cc(F)c3)NC(=O)Nc3ccc(C4CC4)cc3F)C(=O)N3CCC[C@H]3C(=O)N3CCCC[C@H]3C(=O)N[C@@H](C)C(=O)N2C1,28.6%
16,O=[N+]([O-])c1ccc(O)c(-c2nc3ccccc3s2)c1,65.3%
17,COc1cc2c(cc1OC(C)=O)C(=O)CCCC2,115%
18,COc1ccc(CC(C#N)c2ccc(Cl)cc2)cc1 (configuration not stated),72.7%
19,C=C(C)[C@@H]1CC[C@]2(C)[C@H](CC[C@@H]3[C@@H]([C@@](C)(O)CCC=C(C)C)CC[C@]32C)[C@@]1(C)CCC(=O)O,-0.176% [100 µM] (active)
20,CCOc1ccc(S(=O)(=O)Nc2ccc3c(c2)N(S(=O)(=O)CC)CCC3)cc1,71%
21,Cc1cnc(N)nc1OCCNC(=O)c1cccc(-c2ccc(S(=O)(=O)Nc3ccc4c(c3)N(C(=O)C3CC3)CCC4)cc2)c1,37.7%
22,Fc1cc2[nH]ncc2c2c3c(c(-c4cn[nH]c4)nc12)CCCC3,2.1% (active)
